Each structure is given as a SMILES string. The campaign covered roughly 6,200 compounds. About 2,900 (47%) were called active. Cut-off read from the data, not from the text of the source: active = inhibition above about 50%; inactive = the rest. So high a share suggests a set chosen from earlier hits. The list shows a part of the results.

This assay is described as follows: Mycobacterium tuberculosis growth inhibition, primary screen (AID 1259343). Particulars: inhibition: at 10 µM, active compounds read high; outcome: 10 uM.
For the compound `OC(c1ccccc1)c1ncc(-c2ccc(Oc3ccccc3)cc2)[nH]1` (configuration not stated), the inhibition (as a rule, the relative decrease from the control value, in per cent) is 36.3% (inactive).
For `O=C(Cn1ncc(Cl)c(Cl)c1=O)c1ccc2c(c1)CCC2`, the inhibition is 82.8% (active).
For the compound `Cc1cnc(C)c(Nc2nc(C(N)Cc3ccc(Cl)cc3)cs2)n1` (configuration not stated), the inhibition was 78.6% (active).
`N#CC1(C(=O)Nc2nc(-c3cccc(C(F)(F)F)c3)cs2)CCCC1`: the inhibition is 55.5% (active).
Consider `COc1ccccc1C=CC(=O)c1ccc(Cl)cc1`, for which the inhibition was 46.9% (inactive).
Take `O=S(=O)(Nc1c(F)cccc1Br)c1cc(Cl)cc(Cl)c1`: the inhibition was 87.1% (active).
With `CCc1ccc(NC(=O)CSc2nc(=O)n3ccccc3n2)cc1`, the inhibition was -1.93% (inactive).
As to `N#CC(C#N)=NNc1ccccc1`, the inhibition was -41.6% (inactive).
Take `O=C1NC(=O)C(=Cc2cc(Br)c(Sc3ccc(Cl)cc3)o2)S1`: the inhibition is 85.2% (active).
The figure for `O=c1nc(SC/C=C/c2ccccc2)nc2ccccn12` is -19.1% (inactive); for `CCc1ccc(C(O)c2ncc(-c3cccc(C(F)(F)F)c3)[nH]2)cc1` (configuration not stated) it is 34% (inactive); for `CC(C)OC(=O)c1cn(-c2ccc(F)cc2)c(=O)c2ccccc12` it is 80.8% (active).
Consider `O=C(CSc1ncnc2c1nnn2Cc1ccccc1F)OCc1ccccc1`, for which the inhibition is -8.15% (inactive).
Turning to `O=S(=O)(Nc1cnc(Br)cn1)c1cccc(Cl)c1`, the inhibition was 10.2% (inactive).
For `Fc1ccc(Cn2nnc3c(=S)nc[nH]c32)cc1`, the inhibition is 101% (active).
Regarding `COc1ccc(-c2coc3cc(O)cc(O)c3c2=O)cc1`, the inhibition is 88.5% (active).
`O=S(=O)(Nc1ncnc2sc3c(c12)CCC3)c1cccs1`: the inhibition is 101% (active).
Regarding `Cn1ncc2c(N3CCC(OCc4cccnc4)CC3)nc(C(C)(C)C)nc21`, the inhibition is 85.9% (active).
On to `CC(=O)NC(C)C(=O)Nc1cccc(Sc2ccccc2)c1` (configuration not stated), for which the inhibition was 62.7% (active).
Turning to `c1cc2c(s1)CCN(Cc1nc(-c3ccc4c(c3)OCO4)no1)C2`, the inhibition was 22.1% (inactive).
Regarding `CCC(C)n1nccc1NC(=O)c1n[nH]c2ccccc2c1=O` (configuration not stated), the inhibition is 3.7% (inactive).
As to `N#Cc1ccccc1-c1ccc(COc2coc(CN3CCN(C(=O)c4ccc([N+](=O)[O-])o4)CC3)cc2=O)cc1`, the inhibition is 102% (active).
`Cc1noc(-c2ccc(N3CC[C@@H](c4ccc5c(c4)OCO5)[C@H](O)C3)nc2)n1`: the inhibition is 12.9% (inactive).
The figure for `O=C(NCC1CCCO1)C12CC3CC(CC(C3)C1)C2` (configuration not stated) is 81.2% (active).
The result for `COc1ccc(C(N)c2csc(Nc3nncc4ccccc34)n2)cc1` (configuration not stated) reads 57.6% (active).
Regarding `Cc1ccccc1OCC1=NN2C(=N)/C(=C/c3ccc(Br)o3)C(=O)N=C2S1`, the inhibition was 51.2% (active).
The figure for `COc1ccc(NC(=O)c2csc(C)n2)cc1Cl` is -17.7% (inactive); for `CN(c1cccc(O)c1)S(=O)(=O)c1cc(Cl)sc1Cl` it is -2.74% (inactive).
Take `O=C(NC12CC3CC(CC(C3)C1)C2)c1cncc(Br)c1`: the inhibition was 50.2% (active).
Consider `Cc1ccc(C(O)c2ncc(-c3ccc(Cl)cc3)[nH]2)cc1` (configuration not stated), for which the inhibition was 36.3% (inactive).
On to `S=C(NCC1COc2ccccc2O1)NC1CC2CCC1C2` (configuration not stated), for which the inhibition is -18.9% (inactive).
In the case of `FC(F)(F)CCc1ccnc(NCC2COc3ccccc3O2)n1` (configuration not stated), the inhibition was 24.3% (inactive).
For `CNc1ccc(C(=O)N2CCOC(COc3ccc(Cl)c(C)c3)C2)cc1` (configuration not stated), the inhibition is 53% (active).
Consider `C=CCOc1ccc(/C=N\O)cc1Cl`, for which the inhibition was 86.2% (active).
In the case of `Cc1oc(C)c(C(=O)NC2(c3ccccc3)CCC2)c1Br`, the inhibition is 20.5% (inactive).
Consider `O=C(Nc1ccc(Oc2ccc(Cl)cc2)c(Cl)c1)c1cc(I)cc(I)c1O`, for which the inhibition was 101% (active).
Regarding `CCN(CC)S(=O)(=O)c1cccc(S(=O)(=O)c2ccc(Cl)c(Cl)c2)c1`, the inhibition was 1.03% (inactive).
On to `COC(=O)Nc1ccc(OCc2nc(C)c(C)s2)cc1`, for which the inhibition was 2.64% (inactive).
Regarding `Fc1cccc(Oc2ccc3c(C4CC4)noc3n2)c1`, the inhibition is 69.2% (active).
In the case of `Clc1ccc(Nc2nccc3c2ncn3Cc2ccccc2)cc1`, the inhibition was 57.3% (active).
On to `Clc1ccc(Cn2ncc3c(N4CCCC4)ncnc32)cc1`, for which the inhibition was 65.3% (active).
The figure for `N#CC(C(=O)CC1CCCC1)c1nc(N)nc(Nc2ccccc2)n1` (configuration not stated) is 1.29% (inactive).
Turning to `CN(CC1Cc2ccccc2O1)C(=O)c1cc(COc2ccc3ncccc3c2)on1` (configuration not stated), the inhibition was 35.5% (inactive).
As for `COC(=O)Cc1ccc(OCC(=O)NC(C)c2ccc(Cl)cc2)cc1` (configuration not stated), the inhibition is 20.1% (inactive).
On to `Cc1cc(C(=O)Nc2ccn(-c3ccccc3)n2)c(C)o1`, for which the inhibition is 59.6% (active).
For the compound `O=c1[nH]c(=S)[nH]nc1-c1ccc(F)c(F)c1`, the inhibition was 80.3% (active).
For `O=C(COc1ccc(F)cc1)N1CCOC(COCc2c(Cl)cccc2Cl)C1` (configuration not stated), the inhibition is 34% (inactive).
Consider `COc1ccc(-c2cnc(CN(C)c3ccccc3F)o2)cc1`, for which the inhibition is 83.9% (active).
Turning to `N#Cc1ccc(S(=O)(=O)NC(=O)c2sccc2C2CC2)cc1`, the inhibition was 67.6% (active).
Take `Cc1c2cnnc(Sc3ccc(Cl)cc3)c2c(C)n1C`: the inhibition was 64% (active).
`CCCCCn1c(=O)c2c(nc3n2CCN3Cc2ccco2)n(C)c1=O`: the inhibition is 61% (active).
With `S=c1nc[nH]c2c1nnn2Cc1ccc(Cl)cc1`, the inhibition was 78.3% (active).
The figure for `O=C(NNC(=O)c1cc2cc(Cl)ccc2o1)c1cnccn1` is 101% (active); for `COc1ccccc1-c1c(C)[nH]n2c(=O)cc(-c3ccc([N+](=O)[O-])cc3)nc12` it is 77.8% (active).
On to `O=C(Cc1cccs1)Nc1ncc(Cc2ccc(F)c(F)c2)s1`, for which the inhibition was 44.8% (inactive).
As for `CC(NC(=O)c1cccs1)c1ccc(Cl)s1` (configuration not stated), the inhibition is -37.7% (inactive).
As to `CCCc1cc(=O)[nH]c(-n2nc(C)cc2NC(=O)/C=C/c2cc(OC)c(OC)c(OC)c2)n1`, the inhibition was 99.8% (active).
Turning to `CC(=O)Nc1cccc(N=C2NN=C(C34CC5CC(CC(C5)C3)C4)CS2)c1`, the inhibition is 35.4% (inactive).
Turning to `O=C(NC1CCCC1)c1ccccc1NS(=O)(=O)c1ccc(F)c(F)c1F`, the inhibition is 18.7% (inactive).
In the case of `CC1=CC(=NNc2ccc(S(N)(=O)=O)cc2[N+](=O)[O-])CC(C)(C)C1`, the inhibition is -10.6% (inactive).
The figure for `Cc1sc(C(=O)N2CCOC(C(N)=O)C2)cc1-c1ccc(F)cc1` (configuration not stated) is 5.13% (inactive).
Regarding `S=C(Nc1ccccn1)NC1CC2CCC1C2` (configuration not stated), the inhibition is 97.7% (active).

The record behind these values is PubChem BioAssay AID1259343 (VanderVen Lab, College of Veterinary Medicine, Cornell …, 2017).
